Laboratory results from the supplement of paper PMC7724964.

T1: BTN1A1 285-479 SPRY (domain begin residue: 285, domain end residue: 479), Q13410
T1 chain: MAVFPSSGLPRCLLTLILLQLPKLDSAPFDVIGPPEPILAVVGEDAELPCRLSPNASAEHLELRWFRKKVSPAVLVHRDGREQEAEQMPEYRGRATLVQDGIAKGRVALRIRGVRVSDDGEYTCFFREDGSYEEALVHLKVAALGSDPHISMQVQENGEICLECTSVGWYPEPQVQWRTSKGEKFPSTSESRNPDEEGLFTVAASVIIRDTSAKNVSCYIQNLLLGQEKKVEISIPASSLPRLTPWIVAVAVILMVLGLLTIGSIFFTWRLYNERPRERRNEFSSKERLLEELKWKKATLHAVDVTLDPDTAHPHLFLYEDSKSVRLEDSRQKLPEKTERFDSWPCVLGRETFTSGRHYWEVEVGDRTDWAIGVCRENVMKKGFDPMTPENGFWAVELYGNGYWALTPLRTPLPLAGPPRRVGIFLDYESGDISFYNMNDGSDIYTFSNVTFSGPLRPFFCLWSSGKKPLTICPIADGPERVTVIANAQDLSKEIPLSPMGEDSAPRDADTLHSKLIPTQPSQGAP

T2: CD2BP2 256-341 GYF (domain begin residue: 256, domain end residue: 341), O95400
T2 chain: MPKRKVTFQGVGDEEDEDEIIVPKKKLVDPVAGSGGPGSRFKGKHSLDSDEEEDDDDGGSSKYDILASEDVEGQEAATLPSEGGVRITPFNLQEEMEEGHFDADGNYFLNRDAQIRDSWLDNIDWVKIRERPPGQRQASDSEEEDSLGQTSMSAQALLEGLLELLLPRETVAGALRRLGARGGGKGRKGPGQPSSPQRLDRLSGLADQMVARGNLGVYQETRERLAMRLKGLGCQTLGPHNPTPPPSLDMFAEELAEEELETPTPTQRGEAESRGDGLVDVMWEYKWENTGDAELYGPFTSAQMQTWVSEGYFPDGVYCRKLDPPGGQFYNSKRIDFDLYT

T3: CLTC 1-363 Clathrin_propel+Clathrin-link (domain begin residue: 1, domain end residue: 363), Q00610
T3 chain: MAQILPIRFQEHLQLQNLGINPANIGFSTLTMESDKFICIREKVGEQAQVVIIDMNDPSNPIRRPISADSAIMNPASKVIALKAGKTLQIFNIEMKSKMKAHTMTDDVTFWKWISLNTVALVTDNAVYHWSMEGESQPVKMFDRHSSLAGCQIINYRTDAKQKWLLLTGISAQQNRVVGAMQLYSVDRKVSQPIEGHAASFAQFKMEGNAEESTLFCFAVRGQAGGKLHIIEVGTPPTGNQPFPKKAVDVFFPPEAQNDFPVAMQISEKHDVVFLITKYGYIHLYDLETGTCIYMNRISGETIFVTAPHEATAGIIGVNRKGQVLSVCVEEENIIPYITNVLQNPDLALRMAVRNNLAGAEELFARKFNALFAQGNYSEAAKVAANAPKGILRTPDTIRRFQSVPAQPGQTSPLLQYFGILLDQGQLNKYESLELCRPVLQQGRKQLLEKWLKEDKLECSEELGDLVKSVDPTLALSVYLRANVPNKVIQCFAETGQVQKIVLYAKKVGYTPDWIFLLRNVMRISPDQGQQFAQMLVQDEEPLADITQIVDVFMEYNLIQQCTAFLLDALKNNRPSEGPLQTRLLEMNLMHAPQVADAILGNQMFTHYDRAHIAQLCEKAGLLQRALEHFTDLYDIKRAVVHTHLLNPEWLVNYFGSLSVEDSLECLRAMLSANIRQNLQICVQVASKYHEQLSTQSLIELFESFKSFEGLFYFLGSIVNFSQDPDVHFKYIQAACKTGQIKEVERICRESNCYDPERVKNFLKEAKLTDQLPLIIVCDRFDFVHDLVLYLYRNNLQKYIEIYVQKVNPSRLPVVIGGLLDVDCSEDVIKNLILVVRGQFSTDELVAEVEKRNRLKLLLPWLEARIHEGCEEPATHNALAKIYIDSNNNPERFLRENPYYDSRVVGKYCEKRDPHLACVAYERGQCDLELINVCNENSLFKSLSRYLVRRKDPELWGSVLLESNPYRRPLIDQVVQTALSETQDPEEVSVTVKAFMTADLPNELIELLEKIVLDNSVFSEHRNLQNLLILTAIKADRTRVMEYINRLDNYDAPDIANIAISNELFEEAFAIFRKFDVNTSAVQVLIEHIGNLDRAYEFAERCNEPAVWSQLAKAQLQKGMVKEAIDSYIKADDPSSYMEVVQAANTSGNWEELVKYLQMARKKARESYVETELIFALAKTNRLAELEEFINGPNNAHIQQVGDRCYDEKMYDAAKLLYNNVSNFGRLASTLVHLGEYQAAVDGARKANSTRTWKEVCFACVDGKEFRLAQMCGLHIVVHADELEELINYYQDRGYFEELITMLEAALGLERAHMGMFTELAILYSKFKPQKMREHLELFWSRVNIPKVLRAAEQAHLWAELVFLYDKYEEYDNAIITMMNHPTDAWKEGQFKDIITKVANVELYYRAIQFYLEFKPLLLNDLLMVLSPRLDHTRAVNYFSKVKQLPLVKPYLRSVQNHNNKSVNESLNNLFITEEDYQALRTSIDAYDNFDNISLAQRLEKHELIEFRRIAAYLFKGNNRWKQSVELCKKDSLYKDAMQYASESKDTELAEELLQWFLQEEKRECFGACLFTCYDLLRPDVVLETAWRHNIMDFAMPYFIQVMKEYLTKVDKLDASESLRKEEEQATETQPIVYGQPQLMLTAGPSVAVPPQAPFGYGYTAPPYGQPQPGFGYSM

T4: CAPN2 513-700 EF-hand_8 (domain begin residue: 513, domain end residue: 700), P17655
T4 chain: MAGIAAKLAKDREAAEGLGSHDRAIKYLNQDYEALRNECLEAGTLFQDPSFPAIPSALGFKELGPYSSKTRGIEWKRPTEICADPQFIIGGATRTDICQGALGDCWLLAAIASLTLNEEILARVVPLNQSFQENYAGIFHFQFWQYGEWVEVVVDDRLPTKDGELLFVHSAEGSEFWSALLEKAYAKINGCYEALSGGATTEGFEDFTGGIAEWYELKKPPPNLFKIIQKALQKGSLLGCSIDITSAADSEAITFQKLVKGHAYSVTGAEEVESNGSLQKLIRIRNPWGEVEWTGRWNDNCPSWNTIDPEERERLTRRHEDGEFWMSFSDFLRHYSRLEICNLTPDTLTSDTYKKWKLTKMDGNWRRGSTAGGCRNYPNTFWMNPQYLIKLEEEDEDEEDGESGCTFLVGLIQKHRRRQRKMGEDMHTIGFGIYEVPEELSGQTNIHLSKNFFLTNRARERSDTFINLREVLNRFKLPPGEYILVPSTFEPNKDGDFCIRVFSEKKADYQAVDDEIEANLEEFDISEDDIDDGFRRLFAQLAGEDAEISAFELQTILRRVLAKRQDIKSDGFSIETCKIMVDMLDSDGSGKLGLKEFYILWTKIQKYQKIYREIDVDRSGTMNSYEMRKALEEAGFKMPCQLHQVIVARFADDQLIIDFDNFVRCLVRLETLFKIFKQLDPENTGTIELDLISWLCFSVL

T5: GIGYF2 507-602 GYF (domain begin residue: 507, domain end residue: 602), Q6Y7W6
T5 chain: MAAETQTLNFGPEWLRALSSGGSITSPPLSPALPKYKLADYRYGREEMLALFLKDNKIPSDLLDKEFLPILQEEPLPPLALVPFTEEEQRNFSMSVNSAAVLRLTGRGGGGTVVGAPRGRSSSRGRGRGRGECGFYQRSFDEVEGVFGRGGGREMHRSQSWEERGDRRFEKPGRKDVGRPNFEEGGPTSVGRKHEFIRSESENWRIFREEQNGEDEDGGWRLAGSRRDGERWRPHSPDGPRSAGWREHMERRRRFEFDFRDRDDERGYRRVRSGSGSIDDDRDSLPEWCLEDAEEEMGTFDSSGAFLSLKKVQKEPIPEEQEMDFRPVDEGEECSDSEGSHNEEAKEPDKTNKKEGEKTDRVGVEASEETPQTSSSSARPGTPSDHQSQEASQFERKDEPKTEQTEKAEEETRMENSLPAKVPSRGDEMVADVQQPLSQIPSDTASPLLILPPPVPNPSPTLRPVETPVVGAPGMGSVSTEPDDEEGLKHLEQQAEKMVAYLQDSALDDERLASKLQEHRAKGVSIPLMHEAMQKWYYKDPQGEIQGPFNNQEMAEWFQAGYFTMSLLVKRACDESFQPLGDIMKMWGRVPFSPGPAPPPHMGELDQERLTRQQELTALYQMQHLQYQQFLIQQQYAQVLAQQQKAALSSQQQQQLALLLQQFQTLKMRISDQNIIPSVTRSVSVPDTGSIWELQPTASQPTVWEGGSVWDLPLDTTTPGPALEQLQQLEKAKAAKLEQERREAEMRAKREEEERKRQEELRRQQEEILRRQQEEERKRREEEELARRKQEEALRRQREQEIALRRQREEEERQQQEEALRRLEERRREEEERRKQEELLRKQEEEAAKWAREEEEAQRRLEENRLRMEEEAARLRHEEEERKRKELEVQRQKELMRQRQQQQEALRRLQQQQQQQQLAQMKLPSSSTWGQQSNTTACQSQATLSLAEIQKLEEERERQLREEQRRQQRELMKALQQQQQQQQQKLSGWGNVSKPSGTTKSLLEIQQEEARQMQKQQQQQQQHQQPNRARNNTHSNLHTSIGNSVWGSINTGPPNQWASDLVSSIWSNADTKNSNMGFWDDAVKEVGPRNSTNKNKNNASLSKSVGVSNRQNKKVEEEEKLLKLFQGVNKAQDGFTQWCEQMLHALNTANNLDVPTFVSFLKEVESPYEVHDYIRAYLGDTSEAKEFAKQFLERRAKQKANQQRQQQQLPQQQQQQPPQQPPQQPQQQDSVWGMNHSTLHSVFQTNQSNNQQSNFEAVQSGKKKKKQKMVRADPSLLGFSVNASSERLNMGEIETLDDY


Biological target: T1, BTN1A1 285-479 SPRY (domain begin …
Assay: phage ELISA signal ratio (GST-PRM binding over GST background); higher = stronger binding of peptide-phage to the PRM
Description: (§1)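 Phage-displayed random hexadecapeptides (Cys-free, flanked by invariant Gly linkers, fused to the M13 P8 major coat protein) were selected over 5 rounds against GST-fused human PRM domains. Individual clones from rounds 4-5 were tested by phage ELISA, and positive clones binding the target but not GST were sequenced. Values are the ELISA signal ratio of target over background (GST); the background signal is given separately.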

Row | Binder | phage ELISA signal ratio
1 | RDPHWQHKQQMQIVLM | 11.1
2 | DWQYTYMPDMIPDWVM | 20.7
3 | WHPMDWMEHFQMMPDT | 5.73

Biological target: T2, CD2BP2 256-341 GYF (domain begin …
Assay: as above
Description: as §1

Row | Binder | phage ELISA signal ratio
4 | TAPPGYGARYMETPYV | 16.9
5 | EDPTLKVGHPPGWSFK | 17.6
6 | YPYPPGWDSNYAQRVE | 19.2
7 | GHPPGWSEFGWEHLVI | 16.2
8 | EPPGWEVRQPGMVQVQ | 16.9
9 | WQATDYPQQPPPGWKE | 18.9

Biological target: T3, CLTC 1-363 …
Assay: as above
Description: as §1

Row | Binder | phage ELISA signal ratio
10 | DLMWWPETELHQGSWS | 17.3
11 | WPNLEWMWDDEDMQFH | 15.5
12 | GMSPLIEWPEEWWWLD | 21

Biological target: T4, CAPN2 513-700 EF-hand_8 (domain begin …
Assay: as above
Description: as §1

Row | Binder | phage ELISA signal ratio
13 | ISESQIAQFVMAWMQQ | 22.5

Biological target: CKS1B 1-79 CKS (domain begin residue: 1, domain end residue: 79), P61024
Assay: as above
Description: as §1

Sequence of CKS1B 1-79 CKS (domain begin residue: 1, domain end residue: 79), P61024 (P61024 whole entry): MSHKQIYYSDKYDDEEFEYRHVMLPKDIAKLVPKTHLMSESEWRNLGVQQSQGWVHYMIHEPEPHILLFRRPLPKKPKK

Row | Binder | phage ELISA signal ratio
14 | MTWTATWYASDPYMEV | 28.8

Biological target: T5, GIGYF2 507-602 GYF (domain begin …
Assay: as above
Description: as §1

Row | Binder | phage ELISA signal ratio
15 | EPPGWEVRQPGMVQVQ | 17.5

Biological target: CBX3 109-173 Chromo_shadow (domain begin residue: 109, domain end residue: 173), Q13185
Assay: as above
Description: as §1

Sequence of CBX3 109-173 Chromo_shadow (domain begin residue: 109, domain end residue: 173), Q13185 (Q13185 whole entry): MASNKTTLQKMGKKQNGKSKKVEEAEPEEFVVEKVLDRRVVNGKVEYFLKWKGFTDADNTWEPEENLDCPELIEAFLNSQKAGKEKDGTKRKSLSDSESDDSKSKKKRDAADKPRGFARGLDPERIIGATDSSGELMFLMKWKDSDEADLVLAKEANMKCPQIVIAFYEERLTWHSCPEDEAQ

Row | Binder | phage ELISA signal ratio
16 | HWIDSWEGFRARVIPS | 12.6
